HT1080 IDH1KD tx: kills HT-1080 cells with IDH1 knockdown; 360,000 compounds, 2% hits; AID 686971; Potency, µM (top dose mostly 46.1 µM), without a hit: at the top dose activity, negative = toxicity, usual class: cytotoxic; HT-1080 IDH1 knockdown viability, ATP luminescence, 48 h;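 further: 0% = DMSO wells and -100% = cell-free medium wells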
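Assay cells: HT-1080 with IDH1 knockdown, 750 per well, RPMI/5% FBS. Exposure: 48 h at 37 °C following 2 h pre-incubation. Read: CellTiter-Glo luminescence; fitted concentration-response, curve class assigned.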
TDP1 cell CPT: DT40-hTDP1 cell growth loss with CPT; chicken DT40 Tdp1-/-;hTDP1 cells + 20 nM CPT, ATP luminescence, 48 h; Potency, µM (series often up to 46.2 µM), for the others: top-dose activity change, negative = growth inhibition, most hits filed as inhibitors; 420,000 compounds, 12% hits; AID 686979; further: nearly all actives have a fitted effect of over 55% in size
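Chicken DT40 Tdp1-/- cells complemented with human TDP1, 400 cells/well, exposed to compounds plus 20 nM camptothecin for at least 48 h at 37 C; viability read as ATP content by CellTiter-Glo luminescence.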
KB-3-1 cytotox: KB-3-1 parental cell cytotoxicity. KB-3-1 viability, CellTiter-Glo ATP luminescence, 72 h. Potency, µM (highest dose often 46.1 µM), most hits filed as cytotoxic. 400,000 compounds, 1.4% hits. AID 1347075; further: nearly all actives have a fitted effect of over 60% in size
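Cytotoxicity measured as CellTiter-Glo luminescence after 72 h at 37 C. Compound titrations were pinned onto drug-naive KB-3-1 parental adenocarcinoma cells grown in DMEM with 10% FBS, and normalized data fitted to concentration-response curves.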
TDP1 cell noCPT: qHTS for Inhibitors of human tyrosyl-DNA phosphodiesterase 1 (TDP1): qHTS in cells in absence of CPT | DT40 Tdp1-/- hTDP1 cells, no CPT, ATP luminescence, 48 h | Potency, µM (top dose mostly 46.2 µM), inactives show at the top dose activity change, negative = growth inhibition, actives largely listed as inhibitors | 420,000 compounds, 15% hits | AID 686978, 2013; further: nearly all actives have a fitted effect of over 55% in size
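A cellular qHTS used chicken DT40 cells lacking endogenous Tdp1 but carrying stably transfected human TDP1. Compounds were applied without camptothecin, and cell growth kinetics were judged by ATP-dependent luminescence after ≥48 hr.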
KB-V1 MDR tox: kills drug-selected multidrug resistant KB-V1 cells; Potency, µM (doses to about 46.1 µM), hits mostly cytotoxic; KB-V1 MDR cells viability, CellTiter-Glo, 72 h; 400,000 compounds, 3.4% hits; AID 1347076; further: nearly all actives have a fitted effect of over 60% in size
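Potencies derive from concentration-effect curves fitted to normalized luminescence (CellTiter-Glo) of KB-V1 cells treated for 72 h at 37 degrees C in phenol-red-free DMEM containing 10% FBS.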
HT1080-NT tox: kills 2HG-producing HT-1080-NT fibrosarcoma cells; HT-1080-NT fibrosarcoma viability, CellTiter-Glo ATP luminescence, 48 h; Potency, µM (highest dose often 46.1 µM), for the others: at the highest dose activity, negative = less viability, most hits filed as cytotoxic; 360,000 compounds, 1.6% hits; AID 686970;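 further: NT is the 2HG producing partner of a matched IDH1 knockdown line; 0% = DMSO-treated cells and -100% = media-only wells without cells; nearly all actives have a fitted effect of over 55% in size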
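750 cells/well, RPMI + 5% FBS; 2 h settle, compound pin-transfer, 48 h at 37 degrees C. CellTiter-Glo 10 min RT, luminescence. Normalized to DMSO and media-only wells.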
Numbers without * were called inactive; i = inactive; u = inconclusive; x = no result shown; ! = not confirmed by another sample; [ ] = dose if it differs, or a comment. The list is not random: actives were taken first. Their share in the collection is about 19%. The call rests on the fitted dose curve; in most records, active means well fitted curve in the direction sought with a large enough effect; inconclusive means small, poorly fitted or top-dose-only effect, or another doubt; inactive means no such curve, though single readings can be large; an effect the other way counts as inactive or inconclusive. Unless noted, on the % scale 0 is the no-effect control and ±100 the full control effect; potency means the concentration at half of the fitted maximal effect.

SMILES | HT1080 IDH1KD tx | TDP1 cell CPT | KB-3-1 cytotox | TDP1 cell noCPT | KB-V1 MDR tox | HT1080-NT tox
COc1ccc(CN2C(=O)C(NC(=O)c3ccc(C)cc3)(C(F)(F)F)N=C2c2ccccc2)cc1 (configuration not stated) | x | 23µM* | i | 23µM* | i | x
CCC1CN(CCNC(=O)c2scc3c2OCCO3)Cc2cc(OC)ccc2O1 (configuration not stated) | x | 5%[9.04 µM] | x | u | x | x
COC(=O)CC1C(=O)NCCN1C(=O)CSc1nnnn1-c1ccc(OC)cc1 (configuration not stated) | 3% | 3% | i | 4% | i | 0%
CCCSc1ncc(Cl)c(C(=O)Nc2sc3c(c2C(=O)OC)CCCC3)n1 | x | 5% | u | 17% | u | x
CC(C)(CNC(=O)CNC(=O)c1ccc(Cl)cc1Cl)N1CCOCC1 | 0% | -3% | i | 0% | i | 2%
COc1ccc(OC)c(NC(=O)[C@H](CSCc2ccccc2)N2Cc3ccccc3C2=O)c1 | x | 21µM* | i | u | i | x
CS(=O)(=O)N1CCN(c2nc(-c3cccs3)nc3ccccc23)CC1 | -22% | 16µM* | x | 11µM* | x | -24%
COc1cc(OC)c(-c2nn3c(-c4ccco4)nnc3s2)cc1OC | -12% | u | u | 15µM* | u | -5%
CCC(=O)N1CCc2cc(Br)cc(S(=O)(=O)N3CCCCC3CC)c21 (configuration not stated) | -6% | u | i | 21µM* | u | 4%
CCC(=O)c1ccc(OCC(=O)c2ccc3c(c2)NC(=O)CO3)cc1 | 14% | -15% | i | -21% | i | 1%
CC(CCc1ccccc1)NC(=O)c1nnc(Cc2ccc(Cl)cc2)o1 (configuration not stated) | -8% | 29µM* | i | u | i | 0%
CCc1ccccc1NC(=O)Cn1c(=O)n(CC(=O)NCCc2ccccc2)c(=O)c2ccccc21 | x | -23% | i | -5% | i | x
CC(C)c1nnc(NC(=O)CCS(=O)(=O)c2ccccc2)s1 | u | 16µM* | i | u | i | u
OCc1ccnc2c(O)cccc12 | -16% | u | u | u | u | -8%
CCNC(=O)CSc1nnc(C2CC2)n1-c1ccccc1 | 21% | 5% | i | 2% | i | 17%
Cc1ccn2c(=O)c(C(=O)NC3CCCCC3C)c(O)nc2c1 (configuration not stated) | -3% | 16µM* | u | u | u | -4%
C=CCN(C(=O)CCc1ccccc1OC)c1nc(-c2ccc(S(C)(=O)=O)cc2)cs1 | u | 16µM* | i | 9.2µM* | i | -10%
C[C@@H]1CN([C@@H](C)CO)C(=O)c2cc(Br)cnc2O[C@@H]1CN(C)S(=O)(=O)c1ccc(F)cc1 | -1% | u | i | u | i | -3%
O=C(O)c1ccc(/C=C2/SC(=S)N(Cc3ccccc3)C2=O)cc1 | 5% | -23% | u | 18% | i | -1%
CCCCn1c(=N)c(C(=O)NC2CCCCC2)cc2c(=O)n3cccc(C)c3nc21 | x | 6% | i | 0% | i | x
CCN(CC)S(=O)(=O)c1cc(NC(=O)Cc2n[nH]c(=O)c3ccccc23)ccc1C | u | u | i | 13µM* | i | u
COc1ccc(C(O)c2nc(-c3cccc(CO)c3)cs2)cc1 (configuration not stated) | 0% | u | i | u | i | 4%
Cc1nn(-c2ccccc2)c2c1/C(=N/O)CC(C)(C)C2 | -3% | 3% | i | -15% | 16µM* | -4%
CCN(CC(=O)Nc1ccc(NC(C)=O)cc1)C(=O)c1ccc(=O)n(C)n1 | 13% | 10% | i | 15% | i | 3%
Oc1ccccc1C=NNC(=S)NN=Cc1ccccc1O | u | 5.2µM* | u | 4.6µM* | u | u
SMILES | HT1080 IDH1KD tx | TDP1 cell CPT | KB-3-1 cytotox | TDP1 cell noCPT | KB-V1 MDR tox | HT1080-NT tox
COc1ccc(OC)c(NC(=S)NCCC(c2ccccc2)c2ccccc2)c1 | -15% | u | u | 15µM* | u | -9%
Cc1cc(C)c(C(N)=O)c(SCC(=O)c2cc(C)n(-c3cc(C)on3)c2C)n1 | -5% | 1.2µM* | i | 0.52µM* | u | -2%
COc1ccc(C2CC(=O)C3=C(C2)Nc2ncnn2C3c2ccccc2C)cc1 (configuration not stated) | -6% | 3% | i | -4% | 16µM* | -3%
CCCCc1nc2ccccc2n2c(-c3ccc(C)cc3)c3c(=O)n(C)c(=O)n(C)c3c12 | x | u | i | 12µM* | i | x
C[C@@H]1CN([C@H](C)CO)C(=O)c2cc(Br)cnc2O[C@H]1CN(C)C(=O)Nc1ccccc1F | 12% | -7% | i | -14% | i | 7%
COc1cccc(NS(=O)(=O)c2ccc3[nH]cc(C(=O)N(C)Cc4ccco4)c(=O)c3c2)c1 | u | 23µM*! | i | 23µM*! | i | 0%
Cc1ccccc1N=Nc1ccc(O)c2ncccc12 | 7.3µM* | 2.6µM* | u | 1.6µM* | i | u
c1ccc(CNCCNCc2ccccc2)cc1 | x | -3% | x | -29% | x | x
O=C(Nc1nnc(-c2ccc3c(c2)CCCC3)o1)c1ccc(Cl)cc1Cl | -29% | 13µM* | u | u | i | u
Cc1cc(=O)[nH]c(=O)n1Cc1ccccc1 | 16% | 9% | i | 7% | i | 11%
COc1ccc(C)cc1N=Nc1ccc(O)c2ncccc12 | u | 3.3µM* | i | 2.6µM* | i | u
C=CCOn1c(=O)c(-c2ccc(OC)c(OC)c2)[n+]([O-])c2ccccc21 | 6% | u | i | u | i | 10%
O=c1[nH][nH]cc1C=Nc1ccc(Cl)cc1Cl | -5% | -2% | i | 20% | i | -1%
COc1ccc(NCC(=O)Nc2ccc(Br)cc2F)c(OC)c1 | -5% | u | i | 13µM* | i | u
CC(C)(C)C(=O)N1CCC(O)(CS(=O)(=O)c2ccc(Cl)c(Cl)c2)CC1 | 1% | -10% | i | -23% | u | -2%
COc1ccc(C(NC(=O)C2CCN(CCCc3ccccc3)CC2)c2ccccn2)cc1 (configuration not stated) | -2% | 1% | i | -5% | i | -2%
COc1ccc(C)cc1NC(=O)N1CCCn2nc(C)cc21 | x | u | i | -28% | u | x
COC(=O)/C(=C/c1cccnc1)NC(=O)c1ccccc1 | 3% | 7% | i | -5% | i | -3%

Compound activity deposited in PubChem by National Center for Advancing Translational Sciences (NCATS).
